Results as given in PubChem BioAssay (NCI).
This is part of a sample that, as a whole, favours compounds with a hit. Of some 79,000 tested, about 15% had one in any assay. Values without a mark were called inactive. The source made the active and inactive calls. No stated cut-off is given here; in the data, active means growth inhibition above about 70%; inactive means the rest. Where a SMILES comes first, the peptide text is derived from it. [ ]: non-standard residue; d: D form. The star is where a group is joined. ξ: configuration not given here. Cbz = O=C(OCc1ccccc1)*; ξNva = CCCC(N)C(=O)O

Experiments:
[1] = NCI Yeast Anticancer Drug Screen. Data for the rad50 strain (AID 155);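 further: 0% = growth of vehicle-only cultures of the same strain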; settings: S. cerevisiae rad50 strain growth inhibition; at 50.0 µM; hits give high values
Method in brief: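 A DNA repair-deficient yeast mutant serves as the test organism; compound-induced growth inhibition is calculated against vehicle-treated cells.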

[2] = NCI Yeast Anticancer Drug Screen. Data for the mec2-1 strain (AID 157); settings: S. cerevisiae mec2-1 strain, at 50.0 µM, hits give high values
Method in brief: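 Readout is yeast growth inhibition, normalised to vehicle-treated controls, in the mec2-1 strain exposed to compound.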

[3] = NCI Yeast Anticancer Drug Screen. Data for the sgs1 mgt1 strain (AID 161);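 further: 0% = growth of cultures given vehicle only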; settings: S. cerevisiae sgs1 mgt1 strain, at 50.0 µM, hits give high values
Method in brief: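 This yeast growth screen uses a strain with defined DNA-repair lesions; compound-treated growth is compared with vehicle-treated growth.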

[4] = NCI Yeast Anticancer Drug Screen. Data for the cln2 rad14 strain (AID 165);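 further: 0% = growth equal to vehicle treated cultures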; settings: S. cerevisiae cln2 rad14 strain, at 50.0 µM, hits give high values
Method in brief: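 Relative to vehicle controls, growth inhibition of compound-treated cln2 rad14 yeast was recorded.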

[5] = NCI Yeast Anticancer Drug Screen. Data for the bub3 strain (AID 167); settings: S. cerevisiae bub3 mutant strain, at 50.0 µM, hits give high values
Method in brief: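 Inhibition values come from growth of compound-treated mutant yeast normalised to vehicle-treated controls.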

[6] = NCI Yeast Anticancer Drug Screen. Data for the mlh1 rad18 strain (AID 175); settings: S. cerevisiae mlh1 rad18 strain growth inhibition; at 50.0 µM; hits give high values
Method in brief: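 Test agents were incubated with a yeast strain of defined genotype (DNA damage repair defect). Inhibition of growth was derived by comparison with vehicle-exposed cultures.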

Row | Structure (SMILES) | growth inhibition [1] | growth inhibition [2] | growth inhibition [3] | growth inhibition [4] | growth inhibition [5] | growth inhibition [6]
1 | COc1ccc(-c2cc(C(=O)O)c3cccc(C)c3n2)cc1 | 35.6% | -1.7% | 35% | 36.1% | 23.8% | 47.1%
2 | COC(=O)c1cc(OC)c2cccnc2c1Nc1ccccc1 | -7.75% | 12.2% | 9.25% | 0.6% | 11.1% | -6.8%
3 | CC(C)OC(=O)NN(C)c1ccccc1 | 15.4% | 11.1% | 14% | -54.3% | 3.9% | 13.8%
4 | CNc1ncn(-c2c(C)cccc2C)c(=O)n1 | -2.5% | -3.6% | 8.85% | -15.8% | -2.65% | 4.05%
5 | CCCC(NC(=O)CNC(=O)OCc1ccccc1)C(=O)O (stereo not drawn) (Cbz-Gly-[ξNva]-OH) | 31.6% | 7% | 2.35% | 19.9% | 5.45% | 3.95%
6 | Cc1cc(Nc2ccc(S(=O)(=O)O)c3cc(S(=O)(=O)O)cc(S(=O)(=O)O)c23)c2ccccc2n1 | -14.1% | 4.3% | 3.2% | -10.9% | 6% | 8.7%
7 | C=CC1CNCCC1CC(=O)OCC (configuration not stated) | -16.6% | -5.55% | 3% | -12.4% | 4.45% | -24.4%
8 | CC(C)(C)NC(=O)NC(C)(C)C | -15.1% | -7.95% | 7.3% | 14.8% | 20.9% | 4.45%
9 | C=C1C2CCC3(CCC4C5(C)CCCC4(CN(C(C)=O)C5)C3C2)C1O (configuration not stated) | 11.2% | -5.1% | 10.3% | 1.4% | 6.25% | 8.95%
10 | CN(C)CC(O)CNC(=O)Nc1ccccc1 (configuration not stated) | 0.6% | 14.2% | 12.7% | 0.35% | -0.05% | -42.8%
11 | CCCCCCCCCCCOCCC1C(C(C)OCCN2CCCC2)OC2OC(C)(C)OC21 (configuration not stated) | 91.5% (active) | 92.8% (active) | 90.5% (active) | 90.4% (active) | 88.2% (active) | 89% (active)
12 | O=P(CCC(O)c1ccccc1)(c1ccccc1)c1ccccc1 (configuration not stated) | -7.45% | 5.65% | -0.65% | 0.5% | -9.6% | 9.8%
13 | CCOC(=O)C(Cc1ccc(OCc2ccccc2)c(OCc2ccccc2)c1)(NC=O)C(=O)OCC | 36.6% | -1.6% | 19.8% | -14.8% | -9.9% | 9%
14 | COc1ccc(Nc2nc3ccccc3nc2C(=O)O)cc1OC | -23.9% | 12.1% | -9.6% | 6.15% | 26.1% | -33.8%
15 | CN(C)c1ccc(/C=C/C(=O)/C=C/c2ccc(N(C)C)cc2)cc1 | -13.5% | -2% | -13.8% | 7.6% | -12.2% | -8.9%
16 | CC1=C(C(=O)NN)CC/C1=N\N | -25.4% | -18.8% | -11.5% | -10.6% | -9.3% | -10.6%
17 | c1ccc2c(-c3c[nH]c4ccccc34)c[nH]c2c1 | 16.8% | -1.5% | -3.05% | -27.2% | -8.75% | 15.3%
18 | CCN(C(=O)/C=C/c1ccccc1)C1CCCCC1 | 17.2% | 27.9% | 53.2% | 47.2% | 35.5% | 48.5%
19 | OCCc1c[nH]c2ccccc12 | -18.7% | -16.2% | 10.5% | -17.3% | -1.85% | 11.8%
20 | CC(SCCNC(N)=O)C(N)=O (configuration not stated) | -16.1% | -7.8% | -6.6% | -28.4% | 7.25% | -14.4%
21 | O=c1c2ccccc2nc(-c2ccccc2)n1/N=C/c1cccnc1 | 0.9% | 49.5% | 30.8% | -10.8% | 7.5% | 41.2%

Row | Structure (SMILES) | growth inhibition [1] | growth inhibition [2] | growth inhibition [3] | growth inhibition [4] | growth inhibition [5] | growth inhibition [6]
22 | S=c1c2ccccc2sn1-c1ccccc1 | 26.2% | 21.6% | 14.9% | -0.85% | -12.9% | 51.5%
23 | COc1nc2cc3c(cc2n2cccc12)oc1ccccc13 | 11.9% | 7.5% | -4% | 12.2% | -1.75% | -2.65%
24 | CCCN1CN(C(C(=O)N[C@@H]2C(=O)N3C(C(=O)O)=C(C)CSC23)c2ccc(O)cc2)CSC1=S (some centres not stated) | 11.8% | 7.15% | 10.2% | -25.8% | -23.6% | 34.4%
25 | NC(=O)NC(=O)Cc1ccc([N+](=O)[O-])cc1 | 5.1% | 0.1% | 5.1% | -5.15% | 6.25% | -0.35%
26 | CC(=O)Nc1ccc(N(C)C)c(C)c1 | -6.65% | -7.55% | -1.85% | -7.75% | 12.9% | -10.2%
27 | Oc1nc2nc[nH]n2c1N=Nc1ccccc1 | -22.7% | -12.9% | -7.5% | -12.5% | 10.3% | 6.9%
28 | c1ccc2c(c1)CCC2 | 12.1% | -10.2% | -23.1% | 1.55% | -18.1% | -6.6%
29 | O=C(O)CCC(NC(=O)CCC(NC(=O)OCc1ccccc1)C(=O)OCc1ccccc1)C(=O)OCc1ccccc1 (configuration not stated) | -13.1% | -31.5% | -10.6% | 9.2% | 5.4% | -10.8%
30 | CC(=O)OC1C(O)C(C)OC(OC2C(C)OC(OC(=O)[C@@H]3CC[C@@H]4[C@H](C3)OC3(C[C@@H](OC(=O)/C=C/c5ccccc5)[C@@H](C)CO3)[C@@]43CO3)C(O)C2OC(C)=O)C1O (some centres not stated) | 91% (active) | 93.4% (active) | 92.2% (active) | 90.1% (active) | 91.1% (active) | 91.8% (active)
31 | COC(=O)C(C(=O)C(=O)Nc1ccc(C)cc1)c1nc2ccc([N+](=O)[O-])cc2[nH]c1=O (configuration not stated) | 16.9% | 15.2% | 0.8% | -3.95% | 22.2% | 4.6%
32 | CCOc1cc(/C=N\NC(=S)N/N=C/c2ccc(O)c(OCC)c2)ccc1O | -15.2% | -0.75% | -4.35% | 1.55% | -6.65% | 29.9%
33 | CSCCC(NC(=O)c1cnc2ccccc2n1)C(=O)O (configuration not stated) | -4.55% | 2.6% | 11.2% | 5.55% | 14.7% | -17.1%
34 | CC1CC(=O)Nc2ncnc(N)c21 (configuration not stated) | -25.1% | -2.45% | 2.3% | -4.7% | 5.3% | -9%
35 | N=c1ncn(C/C=C/c2ccccc2)c2nc[nH]c12 | -12.7% | -28.4% | -8.55% | -11.4% | -63.3% | 5%
36 | COc1cc(C2CC(C)(OC)Oc3cc4c(cc32)OCO4)cc(OC)c1OC (configuration not stated) | 42.5% | -2.6% | 2.7% | 19.8% | 19.3% | 20.2%
37 | Clc1c(Cl)c2ccccc2c2ccccc12 | 10.1% | -8.4% | 11.3% | 8.85% | 32.5% | 4.85%
38 | Cc1ccc(/C=C/C(=O)c2sc(-n3nc(-c4ccccc4)cc3-c3ccccc3)nc2C)cc1 | -2.3% | -6.85% | -29.9% | 5.6% | 20.1% | -7.4%
39 | COC1(C)O[C@@]2(C)c3ccccc3C(=O)[C@@]2(c2ccccc2)O1 (some centres not stated) | -3.35% | -0.05% | 13.1% | -11.5% | 5.4% | 18.5%
40 | CC(C)=CCC(C)C | -12.1% | 3.85% | 6.85% | 7.9% | -12.6% | -3.85%
41 | C=C(CO)[C@H]1Oc2ccc(C(C)=O)cc2[C@@H]1O | -16.1% | -10.1% | -24.6% | 6.85% | -10.7% | -12.5%
42 | Cc1cc(Br)cc(C)c1NC(=O)C(=O)Nn1c(=S)[nH]c2ccccc2c1=O | -8.55% | -16.1% | -6.15% | 12.8% | -8.2% | 1.3%
